# Inconclusive results are not listed. Activity calls are given as the source filed them. Calls come from the whole dose curve; as a rule, active = well fitted inhibition curve with a large enough effect; inconclusive = small, poorly fitted or top-dose-only effect, or effect the other way; inactive = flat fitted curve, though single readings scatter.
# Target: Ubiquitin carboxyl-terminal hydrolase 2 (Homo sapiens) (UniProt O75604)
# Assay: Confirmation Assay for Inhibitors of Ubiquitin-specific Protease USP2a Using CHOP2 as the Reporter; note: nearly all actives have a fitted effect of over 55% in size;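 for activity change, negative = inhibition: plate controls were DMSO wells for no effect and full inhibition by NEM control for full effect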
# Conditions: USP2 core, Ub-CHOP2 coupled reporter fluorescence; series mostly up to 38.3 µM; activity change, negative = inhibition: at the top concentration
# Summary of the method: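 Ub-CHOP2 cleavage coupled to reporter activation was read by fluorescence after 60 min at RT, with 25 nM final Ub-CHOP2 and substrate. Enzyme (10 nM final USP2 core) first sat 30 min with compound; data were normalized to NEM and fitted to concentration-response curves.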
# Potency is the fitted concentration of half-maximal effect.
# Ubiquitin carboxyl-terminal hydrolase 2 (Homo sapiens), sequence (O75604 whole entry, looked up): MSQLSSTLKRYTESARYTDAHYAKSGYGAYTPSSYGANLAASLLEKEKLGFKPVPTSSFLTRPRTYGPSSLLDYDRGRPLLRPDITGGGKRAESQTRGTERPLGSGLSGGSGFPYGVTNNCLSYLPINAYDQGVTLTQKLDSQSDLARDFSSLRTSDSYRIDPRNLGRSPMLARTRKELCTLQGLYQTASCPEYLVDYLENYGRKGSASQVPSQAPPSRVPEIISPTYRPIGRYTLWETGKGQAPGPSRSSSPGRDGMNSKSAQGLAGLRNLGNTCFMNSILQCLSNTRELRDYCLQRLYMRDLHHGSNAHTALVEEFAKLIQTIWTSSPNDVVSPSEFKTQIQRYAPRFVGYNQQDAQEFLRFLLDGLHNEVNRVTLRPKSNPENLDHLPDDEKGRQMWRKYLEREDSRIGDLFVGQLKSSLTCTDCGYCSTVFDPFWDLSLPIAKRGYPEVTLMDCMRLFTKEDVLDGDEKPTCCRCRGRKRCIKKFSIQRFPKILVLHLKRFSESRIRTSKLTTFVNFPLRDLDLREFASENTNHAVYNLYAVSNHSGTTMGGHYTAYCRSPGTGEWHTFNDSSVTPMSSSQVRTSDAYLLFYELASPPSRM
Structure (SMILES),"activity change, negative = inhibition",Potency
CCOc1ccc2nc(NC(=O)Nc3ccccc3)sc2c1,-2.42% (inactive),
CCC(=O)Nc1c2c(nn1-c1ccc(F)cc1)CS(=O)C2 (stereo not given),-2.8% (inactive),
O=C(Nc1nnc(-c2cccs2)o1)c1cccc(Oc2ccccc2)c1,-18.2% (inactive),
CC(C)(C)[C@H]1COC(=O)[C@@H](Cc2ccc(F)cc2)C/C=C\C[C@@H](CC(=O)N[C@@H](CO)Cc2ccccc2)C(=O)N1,1.41% (inactive),
CC(/C=N/NC(=O)c1cc(-c2cccs2)[nH]n1)=C\c1ccccc1,-8.93% (inactive),
COc1cccc(NC(=O)Cc2ccccc2)c1,0.289% (inactive),
O=C(CSCCO)Nc1cccc2ccccc12,-2.29% (inactive),
O=[N+]([O-])c1ccc(Sc2nnnn2-c2ccccc2)c(Cl)c1,0.576% (inactive),
COc1cc(C)c(S(=O)(=O)NCc2ccc3c(c2)OCO3)cc1C,5.8% (inactive),
CC(NC(=O)COc1ccccc1-c1ccccc1)c1ccccc1 (stereo not given),2.1% (inactive),
O=C(COC(=O)c1c2c(nc3ccccc13)/C(=C/c1ccco1)CC2)NC1CCCC1,,14.7 µM (active)
O=C(c1ccco1)N1CCN(C(c2cccs2)c2sc3ncnn3c2O)CC1 (stereo not given),1.39% (inactive),
C=CCn1c(N)c(C(=O)NCc2cccnc2)sc1=S,-0.483% (inactive),
CCOc1cc(/C=C2\C(=O)N(c3nc(-c4ccc(Br)cc4)cs3)N=C2c2ccccc2)ccc1O,,4.65 µM (active)
CC(C)(C)C(=O)Nc1c2c(nc3c1CCC3)CCCC2,-3.96% (inactive),
CN1CCN(CCC(=O)N/N=C/c2cc([N+](=O)[O-])ccc2O)CC1,-3.37% (inactive),
COc1ccc2[nH]c(=O)c(CN(C)C(=O)C3CCCCC3)cc2c1,-0.262% (inactive),
CCCC(=O)Nc1ccc(N2CCN(C(=O)c3cc4ccccc4o3)CC2)cc1,4.98% (inactive),
C[C@@H]1CN([C@H](C)CO)C(=O)c2cc(NS(=O)(=O)c3ccc(F)cc3)ccc2O[C@@H]1CN(C)Cc1ccc(Cl)c(Cl)c1,-2.62% (inactive),
c1coc(CNc2nc(-c3cccs3)cs2)c1,-2.65% (inactive),

Structure (SMILES),"activity change, negative = inhibition",Potency
Cc1ccc(N(CC(=O)Nc2ccc(S(=O)(=O)N3CCOCC3)cc2)S(C)(=O)=O)cc1C,-1.17% (inactive),
O=C(Oc1ccccc1C(=O)Nc1ccccc1)c1ccccc1Br,1.52% (inactive),
CCOc1ccc(S(=O)(=O)N(CC(=O)O)c2ccccc2)cc1,3.64% (inactive),
O=C(NCc1ccccc1)C1CCC1,1.49% (inactive),
C=CCSC1=N/C(=C\C=C\c2ccco2)C(=O)S1,-9.76% (inactive),
O=C(COc1ccccc1)NCc1nnc(SCC(=O)Nc2nccs2)n1-c1ccccc1,-4.3% (inactive),
O=C(C[n+]1ccc(-c2cc(C(=O)Nc3cccc(C(F)(F)F)c3)c3ccccc3n2)cc1)c1cccc([N+](=O)[O-])c1,-8.79% (inactive),
O=C(O[C@@H]1OC2COC(=O)c3cc(O)c(O)c(O)c3-c3c(cc(O)c(O)c3O)C(=O)O[C@@H]([C@H]1O)[C@@H]2O)c1cc(O)c(O)c(O)c1,,16.5 µM (active)
CCOC(=O)N1CCC(NC(=O)c2ccc(OC)c(CN3CC(=O)N4CCCC4C3=O)c2)CC1 (stereo not given),-1.63% (inactive),
O=C(O)/C=C/c1ccc(S(=O)(=O)Nc2ccccc2C(=O)Nc2ccc(F)cc2)cc1,1.87% (inactive),
Cn1nnnc1Sc1ncnc2scc(-c3ccc4c(c3)OCO4)c12,-2.78% (inactive),
CCOc1ccc(-c2ccc(/C=C3/C(=N)N4C(C)=CSC4=NC3=O)o2)c([N+](=O)[O-])c1,-9.31% (inactive),
CCOC(=O)C1CCN(CC(O)COc2ccc(C(C)(C)C)cc2)CC1 (stereo not given),0.593% (inactive),
Cn1c(C(=O)N2CCN(Cc3ccc4c(c3)OCO4)CC2)cc2sccc21,-0.858% (inactive),
CC(C)CC(c1nnnn1CC1CCCO1)N1CCN(c2nc3ccccc3s2)CC1 (stereo not given),-1.59% (inactive),
CCn1cc(C(=O)N2CCOCC2)c(=O)c2cc(S(=O)(=O)N(C)C)ccc21,2.43% (inactive),
CCc1cc2c(=O)c(-n3cnc4ccccc43)coc2cc1O,-1.46% (inactive),
O=C(Nc1cccc(S(=O)(=O)NC2=NCCC2)c1)c1cc(-c2ccco2)nc2ccccc12,,16.5 µM (active)
CC(=O)C1=C(O)C(=O)N(c2nnn(C)n2)C1c1cccs1 (stereo not given),-0.108% (inactive),
Cc1ccc(S(=O)(=O)N2CCOCC2)cc1NC(=O)CN1C(=O)NC(C)(c2ccc(Cl)cc2Cl)C1=O (stereo not given),4.88% (inactive),
